Shiga inhibitor – blocks Shiga toxin action in Vero cells | AID 2315 | Vero cells, Shiga toxin protein synthesis inhibition reporter | inhibition, % at 38.7 µM | hit rate 9.2% among 290,000; in the data active means inhibition mostly above about 28%, no sharp cut-off; inactive means mostly below about 43%; further: 0% is about no effect
AMA1-RON2 inh – inhibitors of Plasmodium falciparum AMA1-RON2 interaction. AlphaScreen AMA1-biotinylated RON2 peptide binding. Potency, µM (doses to about 58.2 µM), for the others: top-dose activity change, negative = inhibition, most hits filed as inhibitors. hit rate 0.2% among 360,000. AID 720542;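 further: potency means the concentration at half of the fitted maximal effect; 0% = vehicle wells and -100% = peptide control; nearly all actives have a fitted effect of over 45% in size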
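AMA1 (3D7) with his tag at 25 nM final met compounds first, then biotinylated RON2 peptide at 25 nM; detection used donor plus acceptor beads, 10 µg/mL apiece, read by AlphaScreen after 30 min at room temperature.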
Cycloheximide cs – counter-screen for Shiga toxin inhibitors: cycloheximide protein synthesis inhibition. max response, %. cell reporter, cycloheximide protein synthesis inhibition counterscreen. hit rate 12% among 300,000. AID 2314; in the data active means max response mostly above about 13%, no sharp cut-off; inactive means mostly below about 14%; further: read at 38.3 µM for the half of the compounds with a filed dose; 0% is about no effect
AmpC detergent – AmpC beta-lactamase inhibition with detergent present; P00811; AmpC hydrolysis of nitrocefin, absorbance 480 nm, 0.01% Triton; Potency, µM (titrated, usually from 114 µM), for inactives: at the top dose activity change, negative = inhibition, usual class: inhibitors; hit rate 0.041% among 370,000;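 further: potency means the concentration at half of the fitted maximal effect; 0% = no-compound wells and -100% = no-enzyme wells; nearly all actives have a fitted effect of over 25% in size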
Target sequence (P00811 whole entry, looked up): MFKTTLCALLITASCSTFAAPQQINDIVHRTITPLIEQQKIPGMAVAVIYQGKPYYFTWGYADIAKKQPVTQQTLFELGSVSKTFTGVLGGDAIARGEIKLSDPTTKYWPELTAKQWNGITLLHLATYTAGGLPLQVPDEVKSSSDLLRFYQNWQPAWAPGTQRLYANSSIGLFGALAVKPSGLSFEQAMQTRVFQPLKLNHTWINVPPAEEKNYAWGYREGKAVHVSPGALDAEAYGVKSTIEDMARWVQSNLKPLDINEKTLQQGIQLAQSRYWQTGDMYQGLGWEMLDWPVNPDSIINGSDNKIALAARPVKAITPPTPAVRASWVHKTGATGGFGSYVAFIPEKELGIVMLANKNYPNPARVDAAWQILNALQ
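AmpC (5.3 nM in the dispensed reagent) in 20 mM phosphate pH 7.0 with 0.01% (detergent screen) or 0.0001% Triton X-100 was preincubated with compounds for 15 min at room temperature. Nitrocefin was then added from an 800 uM solution, and hydrolysis was followed at 480 nm.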
SARS PLpro yeast – SARS-CoV PLP inhibition in yeast | S. cerevisiae expressing SARS-CoV PLpro, growth rescue | Potency, µM (top dose mostly 32.9 µM), inactives show at the highest dose activity, positive = growth rescue, actives largely listed as activators | hit rate 0.19% among 330,000; calls by dose curve; further: potency means the concentration at half of the fitted maximal effect; 0% is about no effect; nearly all actives have a fitted effect of over 55% in size
AmpC no deterg – blocks E. coli AmpC beta-lactamase in detergent-free assay; AmpC nitrocefin hydrolysis, absorbance 480 nm, 0.0001% Triton; P00811; hit rate 0.52% among 330,000; Potency, µM (titrated, usually from 57.1 µM), for the others: at the top dose activity change, negative = inhibition, hits mostly inhibitors;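 further: potency means the concentration at half of the fitted maximal effect; plate controls were no compound for no effect and no enzyme for full effect; nearly all actives have a fitted effect of over 20% in size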
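20 mM phosphate pH 7.0 + 0.01% (detergent screen) or 0.0001% Triton X-100; 5.3 nM AmpC reagent; cpd preinc 15 min RT; nitrocefin (800 uM stock) to start; A480 q20 s × 4 min; Activity was normalised to no-enzyme and no-compound control wells.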
Active calls of the source: *. Many of the other results were omitted from the sample, so hits are more common in it than they were. Unless noted, the call rests on the fitted dose curve; in most records, active means well fitted curve in the direction sought with a large enough effect; inconclusive means small, poorly fitted or top-dose-only effect, or another doubt; inactive means no such curve, though single readings can be large; an effect the other way counts as inactive or inconclusive.

What do the screens show for `CCCCn1cnc2cc(NCc3cccc(OC)c3O)ccc21`?
Shiga inhibitor: 103*; AMA1-RON2 inh: -10%; Cycloheximide cs: 19*; AmpC detergent: inconclusive; SARS PLpro yeast: -2%; AmpC no deterg: 26%

How did CCCn1cnc2cc(NCc3ccc(Br)cc3)ccc21 do in these assays?
Shiga inhibitor: 64*; AMA1-RON2 inh: -25%; Cycloheximide cs: 29*; AmpC detergent: -7%; SARS PLpro yeast: -2%; AmpC no deterg: -1%

What do the screens show for `COc1ccc(NC(=O)CN(C)CC(=O)NCc2ccc(C)cc2)cc1`?
AMA1-RON2 inh: 8%; AmpC detergent: 4%; SARS PLpro yeast: 6%; AmpC no deterg: -9%

What do the screens show for `O=C(Nc1nccs1)c1ccc(CSc2ccccc2)o1`?
Shiga inhibitor: 107*; AMA1-RON2 inh: 110%; Cycloheximide cs: 58*; AmpC detergent: -3%; SARS PLpro yeast: 23%; AmpC no deterg: inconclusive

What do the screens show for `O=C(/C=C/c1ccccc1)C1C(=O)c2ccccc2C1=O`?
Shiga inhibitor: 42*; AMA1-RON2 inh: 54%; Cycloheximide cs: 33*; AmpC detergent: -14%; SARS PLpro yeast: -24%; AmpC no deterg: -12%

How did Cc1nnc(NC(=O)c2ccc3c(c2)OCO3)s1 do in these assays?
Shiga inhibitor: 56*; AMA1-RON2 inh: -23%; Cycloheximide cs: 39*; AmpC detergent: 0%; SARS PLpro yeast: -1%; AmpC no deterg: -18%

How did Cc1ccc2occ(C(=O)c3ccco3)c(=O)c2c1 do in these assays?
Shiga inhibitor: 48*; AMA1-RON2 inh: 1%; Cycloheximide cs: 18; AmpC detergent: 1%; SARS PLpro yeast: -18%; AmpC no deterg: -15%

How did COCCCn1nnnc1SCC(=O)Nc1ccc2c(c1)OCCO2 do in these assays?
Shiga inhibitor: 16; AMA1-RON2 inh: -4%; Cycloheximide cs: 9; AmpC detergent: -8%; SARS PLpro yeast: 0%; AmpC no deterg: -1%

What do the screens show for `Clc1ccc(-c2cc(CN3CCCCC3)no2)cc1Cl`?
Shiga inhibitor: 62*; AMA1-RON2 inh: -14%; Cycloheximide cs: 34*; AmpC detergent: 1%; SARS PLpro yeast: 0%; AmpC no deterg: 36%

How did CC(=O)NNC(=O)c1ccncc1 do in these assays?
Shiga inhibitor: 8; AMA1-RON2 inh: 17%; Cycloheximide cs: -2; AmpC detergent: inconclusive; SARS PLpro yeast: 20%; AmpC no deterg: -15%

What do the screens show for `O=C(NCCCn1ccnc1)c1cc(C2CC2)on1`?
Shiga inhibitor: 9; AMA1-RON2 inh: -1%; Cycloheximide cs: -3; AmpC detergent: inconclusive; SARS PLpro yeast: 1%; AmpC no deterg: 1%

How did Clc1ccc(OCC#CCN2CCCC2)cc1 do in these assays?
Shiga inhibitor: 61*; AMA1-RON2 inh: inconclusive; Cycloheximide cs: 23*; AmpC detergent: 3%; SARS PLpro yeast: 0%; AmpC no deterg: -5%

How did CC(C)[C@H](NC(=O)c1ccccc1)C(=O)N1CCc2ccccc21 do in these assays?
Shiga inhibitor: -2; AMA1-RON2 inh: inconclusive; Cycloheximide cs: -6; AmpC detergent: inconclusive; SARS PLpro yeast: 20%; AmpC no deterg: -38%

How did CC(C)CSc1nc2c(c(=O)[nH]c(=O)n2C)n1CC(O)COc1cccc2ccccc12 (stereo not drawn) do in these assays?
Shiga inhibitor: -10; AMA1-RON2 inh: -14%; Cycloheximide cs: -4; AmpC detergent: inconclusive; SARS PLpro yeast: inconclusive; AmpC no deterg: 51%

What do the screens show for `O=C(CCS(=O)(=O)c1ccccc1)Nc1ccccn1`?
Shiga inhibitor: 9; AMA1-RON2 inh: 7%; Cycloheximide cs: 8; AmpC detergent: 2%; SARS PLpro yeast: 0%; AmpC no deterg: -13%

What do the screens show for `O=C(CNC(=O)c1ccc(Cl)cc1)Nc1ccccc1C(F)(F)F`?
Shiga inhibitor: -3; AMA1-RON2 inh: -3%; Cycloheximide cs: -4; AmpC detergent: 3%; SARS PLpro yeast: 0%; AmpC no deterg: -2%
